PubChem BioAssay
Values joined by “and” are separate entries in the source; they are usually repeats but may differ in a detail not shown here. Equal entries are not always repeated. Active and inactive are the calls of the source.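 Rule for the calls, unless noted: active = compounds whose cell count with miR-34 switched on is under 0.7 times the count with it off; inactive = the rest.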

Key:
[1] = viability loss with induced miR-34 in A549 – imaging, A549 dox-inducible miR-34, nuclei and caspase counts, primary screen (AID 1347080); details: A549 miR-34 inducible, Hoechst nuclei count, 48 h; note: test concentration not given here
[2] = MELAS cybrid and Rieske KO viability enhancers – cell-based, MELAS cybrids, Rieske KO mouse fibroblasts, CellTiter-Glo, primary screen (AID 1508586;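 active = mean z-score across replicates of 1.96 or higher in either the MELAS or the Rieske mutant cell line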;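 note: test concentration not given here; z relative to plate mean and SD of compound and empty wells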); details: low glucose
[3] = galactose survival enhancers in mitochondrial complex I cybrids – cell-based, galactose medium, ATP luminescence, primary screen (AID 1645843;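 active = z-score of at least 1.8 in each of two replicates, scored against plate mean and spread of sample wells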;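 note: positive z means more ATP and so rescue of galactose-driven cybrid death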); details: complex I mutant cybrid cells, 72 h, stronger effect = higher value
[4] = stronger effect = lower value, cell number ratio, induced over uninduced
[5] = measured here: relative caspase fold change +Dox/-Dox
[6] = measured here: total cells with miR-34 induction, stronger effect = lower value
[7] = measured here: total cells without miR-34 induction
[8] = MELAS cybrid survival, CellTiter-Glo 48 h, stronger effect = higher value
[9] = Rieske KO mouse fibroblast survival, CellTiter-Glo 72 h

Compound	fold change [1, 4]	fold change [1, 5]	cell count [1, 6]	cell count [1, 7]	z-score [2, 8]	z-score [2, 9]	z-score [3]
Nc1nc(NCc2ccncc2)c2cn[nH]c2n1	0.931 (inactive)	0.844	8290	8900	-0.45 (inactive)	-0.366	-0.535 (inactive)
O=c1cc(-c2ccccc2)oc2ccccc12	0.858 (inactive)	0.735	7170	8370	2.28 (active)	0.116	1.36 (inactive)
CNC1CCC(c2ccc(Cl)c(Cl)c2)c2ccccc21 (configuration not stated)	0.897 (inactive) and 0.972 (inactive)	1.54 and 0.385	3400 and 7100	3800 and 7300	-0.116 (inactive)	-0.231	-1.88 (inactive)
CC(=O)Nc1nc2c(s1)C(=O)NCCC2	0.907 (inactive)	0.479	8770	9670	0.0141 (inactive)	-0.403	0.685 (inactive)
O=[N+]([O-])c1ccc2[nH]ncc2c1	0.885 (inactive)	0.558	8690	9820	0.727 (inactive)	-0.415	-0.195 (inactive)
O=C(Nc1nncs1)NC1Cc2ccccc2C1	0.87 (inactive)	1.52	8130	9340	-0.741 (inactive)	-0.221	-0.6 (inactive)
CCc1nc(NC(=O)N(C)Cc2cccc(-n3cccn3)c2)nn1C	0.843 (inactive)	1.39	7990	9480	0.262 (inactive)	-0.471	-0.535 (inactive)
CCC(C)(C)c1nnc(NC(=O)NCc2ccco2)s1	0.9 (inactive)	1.07	8900	9890	0.377 (inactive)	-0.396	3.32 (active)
CCc1cc(CN2CCN(C)C(CCO)C2)on1 (configuration not stated)	0.907 (inactive)	1.26	8690	9580	0.702 (inactive)	-0.294	-0.59 (inactive)
CN(C)Cc1cn(CC2CCN(C(=O)c3ccc4c(c3)OCO4)CC2)nn1	0.896 (inactive)	1.18	9300	10400	-0.121 (inactive)	-0.477	-0.48 (inactive)
Cc1ccc(-c2noc([C@@]34CC[C@@](C)(C(=O)O3)C4(C)C)n2)cc1Cl	0.896 (inactive)	1.34	8140	9090	-0.00199 (inactive)	-1.05	-0.54 (inactive)
CCn1ncc(NC(=O)Cn2cc(-c3cccc(-n4cccn4)c3)cn2)n1	0.876 (inactive)	1.27	2160	2470	-0.0561 (inactive)	-0.379	-0.505 (inactive)
O=c1c2nccnc2ncn1Cc1ccc2nsnc2c1	0.878 (inactive)	1.36	8120	9250	-0.0326 (inactive)	-0.667	-0.53 (inactive)
OCC1OC(Oc2cc(O)cc(C=Cc3ccc(O)cc3)c2)C(O)C(O)C1O (configuration not stated)	0.967 (inactive) and 0.947 (inactive)	1.94 and 0.831	9700 and 8270	10000 and 8720	-0.124 (inactive)	-0.651	0.4 (inactive)
Cn1c(=O)c(O)c(O)c2ccccc21	0.815 (inactive)	0.99	4980	6110	-0.227 (inactive)	-0.541	-2.27 (inactive)
CCOc1ccc(C=C2NCCc3cc(OCC)c(OCC)cc32)cc1OCC	0.846 (inactive)	0.801	4950	5850	-1.41 (inactive)	-0.0245	-2.65 (inactive)
Cc1cccc(CN2CCN(c3ncnc4sccc34)CC2=O)c1	0.946 (inactive)	2.04	4670	4940	-0.529 (inactive)	-0.501	2.43 (inactive)
Cc1nc(NC(=O)NCc2cccc(Cl)c2)nn1C	0.889 (inactive)	2.08	8140	9160	7.52 (active)	0.00105	-0.605 (inactive)
O=C(O)c1cccc2c(-c3ccccc3)c(-c3ccccc3)[nH]c12	0.883 (inactive)	1.11	8700	9850	-0.38 (inactive)	-0.101	0.98 (inactive)
c1ccc(NCc2cccnc2)cc1	0.876 (inactive)	1.56	8370	9560	-0.153 (inactive)	-0.0248	0.545 (inactive)
COc1ccc2[nH]cc(CCC(=O)O)c2c1	0.879 (inactive)	0.282	8310	9460	0.323 (inactive)	-0.35	0.275 (inactive)

Compound	fold change [1, 4]	fold change [1, 5]	cell count [1, 6]	cell count [1, 7]	z-score [2, 8]	z-score [2, 9]	z-score [3]
CCn1ccnc1CN(C)C(=O)c1cc(-c2cnc(N)nc2)nc2cc(C)ccc12	0.962 (inactive)	1.43	9170	9540	-0.0965 (inactive)	0.497	0.64 (inactive)
Cc1cc2nc3[nH]c(=O)[nH]c(=O)c3nc2cc1C	0.917 (inactive)	0.188	7820	8530	1.63 (inactive)	0.292	0.825 (inactive)
O=c1c2nccnc2ncn1Cc1scnc1-c1ccccc1	0.893 (inactive)	0.515	8870	9940	-0.26 (inactive)	-0.294	-0.445 (inactive)
COc1cccc(-c2noc(Cc3ccc4c(c3)OCO4)n2)c1	0.929 (inactive)	1.11	9000	9680	0.523 (inactive)	0.163	2.67 (active)
CCn1cnc(NC(=O)N(C)CC2Cc3ccccc3O2)n1 (configuration not stated)	0.971 (inactive)	1.16	9520	9810	-0.133 (inactive)	-0.0873	-0.62 (inactive)
Cc1nonc1CN(C)c1ncnc2nc[nH]c12	0.907 (inactive)	0.714	9230	10200	-0.379 (inactive)	-0.0852	-0.565 (inactive)
CC(c1ncncc1F)[C@](O)(Cn1cncn1)c1ccc(F)cc1F (some centres not stated)	0.956 (inactive) and 0.928 (inactive)	2.43 and 0.867	9660 and 8390	10100 and 9030	-0.404 (inactive)	0.698	0.71 (inactive)
O=C(O)CNC(=O)NC1CCCCC1	0.908 (inactive)	0.307	9060	9970	0.384 (inactive)	-0.24	0.34 (inactive)
CC(C)C1CCC(C(=O)NC(Cc2ccccc2)C(=O)O)CC1 (configuration not stated)	0.94 (inactive) and 0.917 (inactive)	2.3 and 1.08	9290 and 9300	9880 and 10100	-0.394 (inactive)	0.0104	0.805 (inactive)
Oc1ccc(C=Cc2cc(O)cc(O)c2)cc1	2.61 (inactive) and 0.913 (inactive)	1.12 and 0.945	6320 and 7520	2420 and 8230	-0.411 (inactive)	0.338	1.1 (inactive)
CN(C)CCOc1ccc(C(=C(CCCl)c2ccccc2)c2ccccc2)cc1	0.778 (inactive) and 1.03 (inactive)	1.46 and 0.374	3730 and 7050	4790 and 6850	-0.446 (inactive)	-0.000629	-1.88 (inactive)
COc1ccc(C(=O)Nc2c(Cl)cncc2Cl)cc1OC1CCCC1	0.898 (inactive)	0.397	7850	8740	0.807 (inactive)	0.781	0.215 (inactive)
COc1ccc(C(=O)O)cc1	0.947 (inactive)	0.667	9110	9620	-0.37 (inactive)	-0.0461	-0.635 (inactive)
CCOc1cc(CC(=O)NC(CC(C)C)c2ccccc2N2CCCCC2)ccc1C(=O)O (configuration not stated)	0.993 (inactive) and 0.919 (inactive)	2 and 0.721	8780 and 7660	8840 and 8340	-0.382 (inactive)	0.561	1.65 (inactive)
Cc1nn(C)c(C)c1-c1ccnc(N(C)Cc2cc(-c3ccccn3)no2)n1	0.81 (inactive)	1.13	6820	8420	-0.553 (inactive)	0.716	-0.45 (inactive)
COc1cc(F)ccc1C(=O)N1CCc2[nH]nc(Cc3ccccc3)c2C1	0.845 (inactive)	1.46	6700	7930	0.33 (inactive)	0.986	-0.125 (inactive)
COC1C=CO[C@@]2(C)Oc3c(C)c(O)c4c(O)c(c(C=NN5CCN(C6CCCC6)CC5)c(O)c4c3C2=O)NC(=O)C(C)=CC=CC(C)C(O)C(C)C(O)C(C)C(OC(C)=O)C1C (some centres not stated)	1.26 (inactive) and 0.937 (inactive)	1.41 and 0.74	6670 and 7260	5310 and 7750	-0.432 (inactive)	-0.0629	0.32 (inactive)
CC(C)(CCl)C(=O)Nc1ccc(C(F)(F)F)cc1	0.859 (inactive)	1.51	8340	9720	0.804 (inactive)	0.128	0.14 (inactive)
COC1C=CO[C@@]2(C)Oc3c(C)c(O)c4c(O)c(c5c(c4c3C2=O)NC2(CCN(CC(C)C)CC2)N=5)=NC(=O)C(C)=CC=CC(C)C(O)C(C)C(O)C(C)C(OC(C)=O)C1C (some centres not stated)	0.889 (inactive) and 0.859 (inactive)	1.03 and 1.09	7260 and 7580	8160 and 8820	-0.0325 (inactive)	0.718	1.02 (inactive)
Cc1ccc(C(=O)N2CCC(Cc3ccccc3)CC2)cc1	0.922 (inactive)	1.12	7870	8540	-0.903 (inactive)	0.658	-0.71 (inactive)
